PubChem BioAssay AID488840 (Broad Institute, 2010)
Screen size: about 1,400 compounds; about 45 (3%) were called active.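 Rule for the calls: active = half-maximal dose of signal decrease from fit no higher than ten times the top valid tested dose; inconclusive = fit invalid, or curve flat with 30 to 70% inhibition; inactive = the rest.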 The list is a sample of the results. Potency and affinity values are given separately.

molecular target: Lysine-specific demethylase 4A (Homo sapiens) (UniProt O75164); experiment: JMJD2A histone demethylase inhibitors, dose response, selectivity assay for GASC-1 inhibitor project, biochemical, DELFIA europium, cherry-picked samples (AID 488840); details: GST-JMJD2A(1-420) H3K9me3 demethylation; series mostly up to 6 µM;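 note: europium signal reports the dimethyl H3K9 product detected by antibody so inhibitors lower it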
Sequence (O75164 whole entry, looked up): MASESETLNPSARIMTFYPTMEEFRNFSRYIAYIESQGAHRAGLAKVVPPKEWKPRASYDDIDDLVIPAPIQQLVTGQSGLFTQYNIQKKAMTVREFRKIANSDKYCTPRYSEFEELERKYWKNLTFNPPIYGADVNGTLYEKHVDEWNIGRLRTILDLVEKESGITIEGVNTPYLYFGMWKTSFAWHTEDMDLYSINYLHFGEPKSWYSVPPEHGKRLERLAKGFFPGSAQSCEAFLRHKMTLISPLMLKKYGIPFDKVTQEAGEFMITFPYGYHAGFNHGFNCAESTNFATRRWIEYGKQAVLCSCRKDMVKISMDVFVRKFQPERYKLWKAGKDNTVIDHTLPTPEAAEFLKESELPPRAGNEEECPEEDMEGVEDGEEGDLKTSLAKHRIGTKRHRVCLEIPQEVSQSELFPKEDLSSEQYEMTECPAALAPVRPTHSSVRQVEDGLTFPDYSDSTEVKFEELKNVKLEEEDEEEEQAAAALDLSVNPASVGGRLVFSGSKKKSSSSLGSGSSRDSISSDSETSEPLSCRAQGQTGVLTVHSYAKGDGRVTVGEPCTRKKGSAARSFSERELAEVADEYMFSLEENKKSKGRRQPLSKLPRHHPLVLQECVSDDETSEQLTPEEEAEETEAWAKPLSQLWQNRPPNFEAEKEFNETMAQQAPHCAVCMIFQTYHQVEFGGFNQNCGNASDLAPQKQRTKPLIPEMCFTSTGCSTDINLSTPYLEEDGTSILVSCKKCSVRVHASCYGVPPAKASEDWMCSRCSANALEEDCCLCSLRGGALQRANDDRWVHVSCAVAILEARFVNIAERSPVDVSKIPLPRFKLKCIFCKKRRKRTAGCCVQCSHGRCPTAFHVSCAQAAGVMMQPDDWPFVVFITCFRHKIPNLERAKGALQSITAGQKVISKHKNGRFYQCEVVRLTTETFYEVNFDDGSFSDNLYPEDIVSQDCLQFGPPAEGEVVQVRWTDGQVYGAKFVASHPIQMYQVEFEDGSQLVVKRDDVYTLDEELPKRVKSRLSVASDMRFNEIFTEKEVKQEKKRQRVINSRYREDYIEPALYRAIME

outcome, inactive:
CC(C)C[C@@H]1CN=C(N)N1C[C@@H]1CCCN1C[C@H](C)N1C[C@@H](Cc2ccccc2)N(CCc2ccc(Cl)c(Cl)c2)C1=N, Cc1ccc(S(=O)(=O)N2CCOCC2)cc1C(=O)NNC(=O)c1ccoc1C, COCCCNC(=O)CC1C[C@H](C(=O)N2CCOCC2)[C@@]2(C)c3[nH]c4ccccc4c3CCN2C1=O (stereo partly drawn), Cc1noc(C)c1CCC(=O)N1CCCC(CCC(=O)NCc2ccccc2F)C1 (stereo not drawn), COCCn1c(N)c(C(=O)NCC2CCCO2)c2nc3ccccc3nc21 (stereo not drawn), Cn1c(=O)c2c(nc(NC3CCCCC3)n2Cc2ccccc2)n(C)c1=O, CC(=O)C[C@@H](O)CC(=O)[C@@H]1OC(=O)[C@@H](C)C/C=C\Cc2ccccc21, CCN1C(=O)C(CC(=O)Nc2ccc(OC)cc2)N(CCc2ccccc2F)C1=S (stereo not drawn), COC(=O)C1CC(O)CN1C(=O)NC1CCCCC1 (stereo not drawn), CNc1nc2c(c(=O)[nH]c(=O)n2C)n1CCCc1ccccc1, CCCCn1c(=O)[nH]c(=O)c2c1nc(-c1cc(Cl)c(OC)c(OC)c1)n2C, COc1ccc(/C=N/NS(=O)(=O)c2ccc(NC(C)=O)cc2)cc1, N/C(=N\S(=O)(=O)c1cc(C(F)(F)F)cc(C(F)(F)F)c1)c1ccccc1, C[C@@H]1CN([C@@H](C)CO)C(=O)c2cc(NC(=O)Nc3ccc4c(c3)OCO4)ccc2O[C@H]1CN(C)S(=O)(=O)c1ccc(F)cc1, COC(=O)c1ccc(CSc2nc3sc(C(=O)O)c(C)c3c(=O)[nH]2)cc1, CC1CCN(C(=S)NC(=O)c2cccc([N+](=O)[O-])c2)CC1, COc1ccccc1CNC(=O)COc1ccc(S(=O)(=O)N2CCOCC2)cc1C, O=C(CN1C(=O)c2ccccc2C1=O)NCC1COc2ccccc2O1 (stereo not drawn), O=C(NC1CC2CCC1C2)C1COc2ccccc2O1 (stereo not drawn), COc1ccccc1/C=C1\SC(=S)N(CCC(=O)NNC(=O)c2ccccc2OC)C1=O, CNC[C@@H]1Oc2c(NC(=O)Nc3ccccc3)cccc2C(=O)N([C@@H](C)CO)C[C@H]1C, N#Cc1cc(-c2ccccc2)nnc1Sc1ccccc1, COc1ccc(OCC(=O)N2CCC3(CC2)CC(=O)c2ccccc2O3)cc1, Cc1ccc(S(=O)(=O)N2[C@@H](c3ccc(Br)cc3)C(C(=O)O)=CC[C@H]2c2cccc(Cl)c2)cc1, CCc1ccc([C@@H]2CC=C(C(=O)O)[C@H](c3ccc(Br)cc3)N2S(=O)(=O)c2ccc(C)cc2)cc1, O=C(Nc1nnc(-c2cc(Cl)ccc2Cl)o1)c1ccco1, O=C(Oc1ccc(N2C(=O)CCC2=O)cc1)c1ccccc1, O=C(CC1C[C@H](C(=O)N2CCCCC2)[C@@]2(CCc3ccccc3)c3[nH]c4ccccc4c3CCN2C1=O)NCCC1=CCCCC1 (stereo partly drawn), Cc1ccc(OCC(=O)Nc2ccccc2Sc2ccccc2)c([N+](=O)[O-])n1, O=c1oc(C2(O)CCCCC2)cc2ccccc12, COc1ccc(C(=O)O/N=C(\C)c2cnccn2)cc1, COc1ccc(NC(=O)N(C)C[C@H]2Oc3ccc(NC(=O)CCC(F)(F)F)cc3C(=O)N([C@H](C)CO)C[C@@H]2C)cc1, O=C(CSc1nc(-c2ccccc2)cc(=O)[nH]1)NCc1ccc2c(c1)OCO2, O=S(=O)(c1ccc2nc(Nc3ccccc3)ccc2c1)N1CCCCC1, N#Cc1cnn(CC2CCCCC2)c1N, CC(=O)C(Sc1nc(N2CCOCC2)nc(N2CCOCC2)n1)C(=O)Nc1ccccc1 (stereo not drawn), CCOC(=O)C1=C(c2ccccc2)NC(=O)NC1c1ccc(O)c(OCC)c1 (stereo not drawn), CCOC(=O)C1=C(C)NC(=O)NC1c1ccc(Br)s1 (stereo not drawn), Cc1cc(SCC(=O)c2ccccc2)n2nc(C)nc2n1, N=c1nc(-c2ccccc2)ccn1O, O=C(NCC1CCCO1)Nc1ccccc1 (stereo not drawn), CCOc1ccc(CN2CCN(Cc3nc(C(C)C)cs3)CC2CCO)cc1 (stereo not drawn), O=C(OCc1c(Cl)cccc1Cl)c1cnccn1, Cc1ccc(NN=Nc2nc3c([nH]2)c(=O)n(C)c(=O)n3C)cc1, Cn1c(=O)c2[nH]c(N3CCN(c4cccc(O)c4)CC3)nc2n(C)c1=O, C#CCOCCOCCOCCNc1nc(N2CCN(C(=O)C([C@@H](C)O)n3cc([C@@H](N)CCCCN)nn3)CC2)nc(N2CCN(C(=O)[C@H](CC(N)=O)n3cc([C@@H](N)C(C)C)nn3)CC2)n1 (stereo partly drawn), COc1ccc(/C=N/N(C)c2cc(=O)n(C)c(=O)[nH]2)cc1OC, Nc1ccc(S(=O)(=O)NC2(C(F)(F)F)NC(=O)N(c3ccc(F)cc3)C2=O)cc1 (stereo not drawn), COc1ccc(N(Cc2cc3cccc(C)c3[nH]c2=O)S(C)(=O)=O)cc1, O=C(Nc1ccccc1)N(CCc1nc2ccccc2[nH]1)C1CCCC1, O=C(Cn1cnc2c(OCc3ccccc3)ncnc21)NCCCc1ccccc1, COc1ccc(NC(=O)NCCCCc2ccccc2)c(OC)c1, Cc1cc(NC(=O)CCC(=O)N(c2ccccc2)C2(C(=O)NC3CCCCC3)CCCC2)no1, Cc1cnc(NC(=O)c2ccc(-c3nc4ccccc4s3)o2)s1, Cn1c(/N=C/c2cc(Cl)ccc2O)nc2ccccc21, O=C(COC(=O)C1(c2ccc(Cl)cc2)CCCC1)NC1CCS(=O)(=O)C1 (stereo not drawn), O=C(CSc1nnc(CNC(=O)c2c(F)cccc2Cl)o1)Nc1ccc2c(c1)OCCO2, COc1ccc(-c2nn3c(-c4ccco4)nnc3s2)cc1OC, CC(C)(C)n1nc2c(c1NC(=O)c1ccc(Br)o1)CS(=O)C2 (stereo not drawn), O=C(Nc1ccc(-c2nc3ncccc3o2)cc1)c1ccc(Br)o1, CCn1c(CCn2ccnc2C)n[nH]c1=S, COC(=O)c1cc(S(=O)(=O)N2CCN(c3ccc(F)cc3)CC2)c[nH]1, COc1ccc(/C=N/n2c(=O)[nH]c3c([nH]c4ccc(Br)cc43)c2=O)cc1CN1CCOCC1
